# A selection: hits, their analogues and other compounds. The true share with any hit is near 7.5%.
# FBPA Giardia inh: qHTS Assay for Inhibitors of Fructose-1,6-bisphosphate Aldolase from Giardia Lamblia | A8B2U2 | purified Giardia FBPA | Potency, µM (highest dose often 59.6 µM), without a hit: top-dose activity, negative = inhibition, most hits filed as inhibitors | hit rate 0.71% among 290,000 | AID 2451, 2010; also: potency is read from the fitted curve at half-maximal effect; nearly all actives have a fitted effect of over 55% in size
# Target sequence (A8B2U2 whole entry, looked up): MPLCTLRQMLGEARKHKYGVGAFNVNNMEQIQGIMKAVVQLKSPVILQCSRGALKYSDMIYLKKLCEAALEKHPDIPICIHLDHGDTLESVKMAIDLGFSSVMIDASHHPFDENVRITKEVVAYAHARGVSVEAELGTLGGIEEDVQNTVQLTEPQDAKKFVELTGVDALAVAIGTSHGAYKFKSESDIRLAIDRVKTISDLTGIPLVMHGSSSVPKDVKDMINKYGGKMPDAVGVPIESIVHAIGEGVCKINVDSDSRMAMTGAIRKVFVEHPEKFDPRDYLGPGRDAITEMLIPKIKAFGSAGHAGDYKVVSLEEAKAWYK
#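 40 nM FBPA preincubated 10 min at RT with compound (up to 57.5 uM final), then substrate plus GAPDH/TPI/NAD/arsenate coupling and diaphorase/resazurin added. Fluorescence read after 20 min at RT, 525/598 nm.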
# VACV Venus inh: qHTS for Stage-Specific Inhibitors of Vaccinia Orthopoxvirus: Venus Reporter Primary qHTS. Vaccinia virus Venus reporter expression, fluorescence. Potency, µM (top dose mostly 36.5 µM), for the others: at the highest dose activity change, negative = inhibition, actives largely listed as inhibitors. AID 720580, 2013. hit rate 0.46% among 330,000; calls by dose curve; tested in A549 cells; also: potency is read from the fitted curve at half-maximal effect; nearly all actives have a fitted effect of over 30% in size
# HCMV inh: qHTS Assay for inhibitors of the human cytomegalovirus (HCMV); hit rate 4.5% among 410,000; AID 1259415, 2018; HFF cells, HCMV-luciferase reporter, 72 h; active compounds read low; activity change, negative = inhibition, % at 57.5 µM; in the data active = activity change below about -60%; inconclusive = no clear call, values can overlap the other calls; inactive = above about -39%
#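 Inhibition of viral replication was scored as loss of reporter luminescence in HFFs infected with HCMV-luciferase (MOI 1 PFU/cell) for 72 h; compounds tested at 2 doses, normalized to buffer and Salinomycin controls.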
# Vaccinia mCherry: qHTS for Stage-Specific Inhibitors of Vaccinia Orthopoxvirus: mCherry Reporter Primary qHTS; Vaccinia virus mCherry reporter infection, fluorescence; Potency, µM (series often up to 36.5 µM), for inactives: top-dose activity change, negative = inhibition, actives largely listed as inhibitors; hit rate 0.63% among 310,000; AID 720579, 2013; calls by dose curve; tested in A549 cells; also: potency is read from the fitted curve at half-maximal effect; nearly all actives have a fitted effect of over 35% in size
# HCV inh: qHTS Assay for Inhibitors of Hepatitis C Virus (HCV). Huh7.5.1 HCVcc-Cre infection, luciferase reporter, 44 h. Potency, µM (titrated, usually from 41.8 µM), inactives show at the top dose activity change, negative = inhibition, actives largely listed as inhibitors. hit rate 3.4% among 340,000. AID 651820, 2012; also: potency is read from the fitted curve at half-maximal effect
#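 Reporter virus HCVcc-Cre (~0.5 moi) infects cells exposed to compound; seeding density 1,000 cells/well with 4 h settling beforehand. Luminescence, 15 sec read, taken 44 h post-infection following a 15 min RT substrate incubation.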
# FMDV inh: High Throughput Screening for Foot and Mouth Disease Virus Antivirals. FMDV antiviral cell-based qHTS. Potency, µM (doses to about 57.9 µM), for inactives: at the top dose activity change, negative = inhibition, usual class: inhibitors. hit rate 1.2% among 410,000; calls by dose curve; tested in HEK293T cells; also: read-out not given here; potency is read from the fitted curve at half-maximal effect; nearly all actives have a fitted effect of over 45% in size
# The depositor's hits bear a star; i = inactive; u = inconclusive; x = no result given; ! = not confirmed by another sample; [ ] = dose if it differs, or a comment. Unless noted, calls follow the shape of the dose curve; as a rule, active = well fitted curve in the direction sought with a large enough effect; inconclusive = small, poorly fitted or top-dose-only effect, or another doubt; inactive = no such curve, though single readings can be large; an effect the other way counts as inactive or inconclusive. % is scaled to controls: 0 for no effect and ±100 for the full control effect.
SMILES,FBPA Giardia inh,VACV Venus inh,HCMV inh,Vaccinia mCherry,HCV inh,FMDV inh
C=CCc1cccc2cc(C(=O)O)c(=O)oc12,8%,x,-15,x,10%,-3%
COC(=O)c1[nH]c2ccc(C)cc2c1NC(=O)CCN1CCN(C2CCCCC2)CC1,2%,x,x,x,u,x
CCn1c2ccccc2c2cc(NC(=O)COC(=O)c3ccc(O)cc3)ccc21,x,u,-12,11µM*,u,-14%
COc1ccc(NC(=O)c2ccc3c(c2)CCN3S(=O)(=O)c2ccccc2)cc1,8%,-21%,-36,u,u,-17%
O=C(CCl)N1CCN(S(=O)(=O)c2ccc3ccccc3c2)CC1,3%,-4%,-98*,i,u,25µM*
C=C1C[C@@]23CC4C5[C@@]6(C)C[C@H](O)C[C@@]57C2[C@H](O)[C@@H]1[C@H](O)[C@H]3[C@H]7N4C6,3%,x,x,x,x,-12%
CCc1ccc(-n2c(=O)c3c4c(sc3n(CC(=O)NC(C)CC)c2=O)CCCC4)cc1 (stereo not given),x,-4%,-3,-4%,x,-5%
COc1cc(C(=O)Nc2ccc3c(c2)ncn3C(C)(C)C)cc(OC)c1OC,-6%,x,53,x,13µM*,11%
Cc1ccc2c(c1)sc[n+]2Cc1ccccc1,-10%,x,29,x,10µM*,36%
CCNC(=O)COc1ccc(C=O)cc1OC,3%,-11%,-86*,-15%,3%,2%
CC1CCc2[nH]c3ccc(C(=O)N4CCCC(C(F)(F)F)C4)cc3c2C1 (stereo not given),x,-29%,-18,-27%,u,-27%
COc1cccc(CNc2nc3cc(-c4cnn(Cc5ccccc5)c4)sc3c(=O)n2C)c1,x,u,-82*,-4%,x,14µM*
N/C(=N/OCc1cccc([N+](=O)[O-])c1)c1nonc1N,-3%,-13%,-60*,-7%,-17%,-19%
COCCCNC(=O)c1cc2c(-c3cccc(OC)c3)nn(C)c2s1,9%,-25%,-10,-25%,-56%,-1%
Cc1ccc(S(=O)(=O)C2CS(=O)(=O)CC2O)cc1 (stereo not given),-6%,-11%,-26,-9%,13%,x
CCCCC(C)n1[nH]c(=O)c2c(C)cc(C)nc21 (stereo not given),-7%,-24%,-38,-22%,-3%,-20%
COc1cc(C(=O)NC(=S)Nc2ccc(Cc3ccncc3)cc2)cc(OC)c1OC,-19%,x,-24,x,u,-17%
CCc1cccc2c(C(=O)COC(=O)c3ccccc3)c[nH]c12,-1%,-7%,-9,-6%,u,38%
COC(=O)c1sc2ccccc2c1NC(=O)c1ccc(S(=O)(=O)N2CC(C)CC(C)C2)cc1 (stereo not given),3%,-6%,u,-8%,-5%,-10%
COC(CNC(=O)c1cccnc1)OC,3%,-8%,-62*,i,9%,-6%
CCOC(=O)[C@H]1[C@H]2COc3cc(OC)ccc3[C@@H]2N2C(=O)c3c(C)cc(C)cc3NC(=O)[C@@]12C,x,-22%,19,-2%,u,-22%
CC(C)N1CCN(C(=O)C2CCC(=O)N(CCc3cccc(F)c3)C2)CC1 (stereo not given),8%,-7%,5,-12%,3%,-5%
CCOC(=O)N1CCC(NC(=O)c2cc(C(=O)Nc3cccc(C(F)(F)F)c3)ccc2CO)CC1,15%,u,u,i,13µM*,u
Cc1ccc(NC(=O)CSc2ccccc2)cc1S(=O)(=O)N1CCOCC1,x,-12%,3,-21%,-3%,29%
CCc1nn(CC(=O)NCCc2ccc(OC)cc2OC)c(=O)c2cc3occc3n12,x,-4%,-62*!,-5%,u,2%
SMILES,FBPA Giardia inh,VACV Venus inh,HCMV inh,Vaccinia mCherry,HCV inh,FMDV inh
O=C(Nc1c(C(=O)N2CCC(N3CCCCC3)CC2)oc2ccccc12)c1ccc(F)cc1,x,x,-31,x,13µM*,24%
S=C(NCc1ccccn1)NN=Cc1ccccn1,x,u,-99*,0%,u,8%
O=S(=O)(NCC1CN(S(=O)(=O)c2c(F)cccc2F)C1)c1ccc2c(c1)OCCO2,x,x,-62*,x,x,10%
O=C(Nc1ccccn1)c1cc(-c2cccc(Cl)c2)nc2ccccc12,-1%,-14%,-71*,i,16µM*,-18%
O=C1SC(c2ccccc2)=C/C1=C\N1CCCCC1,11%,-12%,100,-27%,11µM*,x
CCOC(=O)COc1cc([N+](=O)[O-])cc2cccnc12,0%,-13%,-29,-7%,6%,-11%
CCOC(=O)c1c(NC(=O)CSc2nc3ccc(C)cc3[nH]2)sc2c1CC(C)(C)NC2(C)C,x,u,-20,-25%,6.3µM*,-23%
CC1(C(=O)NS(=O)(=O)c2ccccc2Cl)CCN1C(=O)Cc1cc(F)ccc1F (stereo not given),x,-8%,-4,-5%,x,-8%
CCn1c(SCC#N)nc2ccccc2c1=O,7%,-20%,0,17%,-26%,-13%
C/C(=N\NC(=O)C(C)Oc1ccc([N+](=O)[O-])cc1)c1ccccn1 (stereo not given),u,x,-104*,x,u,-26%
C=CCN(c1ccccc1)S(=O)(=O)c1cccc(C(=O)NCC(c2cccs2)N2CCOCC2)c1 (stereo not given),x,-23%,u,u,u,-26%
Cc1ccc(NC(=O)CN(C)C(=O)Cc2ccc(Cl)c(Cl)c2)cc1,-5%,-19%,7,-8%,-4%,-1%
N#CC1CN(Cc2ccccc2)CN(Cc2ccccc2)C1,-1%,-15%,-63*,-11%,7%,-26%
COc1ccc2c(C)cc(N3CCOCC3)nc2c1,0%,-11%,17,-16%,25µM*,50%
O=C(NC1(Cc2ccccc2)CCN(Cc2ccc(-c3ccccc3)cc2)C1=O)c1ccccc1 (stereo not given),x,u,-31,11µM*,u,-32%
CCC(=NCCN1CCCCC1)c1c(O)n(C)c(=O)n(C)c1=O,-12%,-10%,18,x,15%,-1%
Cc1ccc(N(CCCCN2C(=O)c3ccccc3C2=O)C(=O)c2ccc(Cl)s2)cc1,4%,-12%,-62*,i,u,0%
Cc1ccc(S(=O)(=O)NCC(c2ccc(N(C)C)cc2)N2CCc3ccccc32)cc1C (stereo not given),x,-11%,-20,-8%,x,30%
COc1cc(C(=O)OCC(=O)NC(N)=O)cc(CN2C(=O)c3ccccc3C2=O)c1OC,-10%,x,9,x,21%,-13%

# Compound activity as filed in PubChem BioAssay.
